The values below come from PubChem BioAssay (NCI).

Each structure is given as a SMILES string. About 83,000 compounds went through this panel and 20% of them were active in at least one assay; those are over-represented in the sample as a whole.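 Cells were grown in 96-well plates and exposed to the test compound at a single concentration for 48 hours; results are reported as percent growth, with values below 10 considered active.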 A number with no mark means an inactive call. Activity calls are given as the source filed them.

The subject of this assay is RXF 393 renal. Description: NCI-60 one-dose screen, 48 h (100 = growth as untreated, 0 = no growth, -100 = all killed). To be noted: 10 µM unless noted.
As for `O=C(NCc1ccco1)C1CCN(S(=O)(=O)c2ccc(Cl)cc2)CC1`, the growth is 85.1%. The value for `C(=C\c1ccccc1)/CN1CCN(C(c2ccccc2)c2ccccc2)CC1` was 81%; that for `O=C(Nc1nc2ccccc2[nH]1)C(=O)Nc1nc2ccccc2[nH]1` was 102%; that for `Brc1ccccc1Nc1ccc2nnc(-c3ccncc3)n2n1` was 101%. Next, `COC(=O)[C@@H]1CCCN1C(=O)[C@@H]1CCCN1C(=O)[C@@H](Cc1c[nH]c2ccccc12)NC(=S)Nc1cc(C(F)(F)F)cc(C(F)(F)F)c1`: 47.5%; `COc1ccc(C2OCC(C)(C)CO2)cc1OC`: 88%; `C=CC(=O)N1CC2(CCC(n3nc(-c4ccc(Oc5ccccc5)cc4)c4c(N)ncnc43)CC2)C1`: -94.9% (active). Next, `Cc1ccc(N=c2nc3sc4c(C)ccc(C)c4n3c(N)c2C#N)cc1`: 124%; `Cc1cc(=O)[nH]n1-c1cc(Cl)ccc1N`: 107%.

As for `COCCOC1=C(Cl)C(=O)c2ccccc2C1=O`, the growth was 18.7%.

`Cc1nn2c(-c3nc4ccc(Cl)cc4[nH]3)c(-c3ccc(F)cc3)nc2s1`: the growth was 96.6%. Next, `Oc1ccc(Cl)cc1CNc1nc2ccccc2[nH]1`: 51.7%.

With `CN([N-]C(=O)CC(=O)[N-]N(C)C(=S)c1ccccc1)C(=S)c1ccccc1.[Cu+2]`, the growth is -91.8% (active). The value for `COc1ccc(-c2nc3sc(C)nn3c2-c2nc3cc(C)c(C)cc3[nH]2)cc1` was 99.5%; that for `Cc1ccc2c(c1)c(Sc1ccc(C(=O)NO)cc1)c1n2CN(C)CC1` was 33%.
